Assay results as given in PubChem BioAssay AID1159580 (chemical genetic matrix, 2015).
In all, about 5,500 compounds went through this assay and about 2,000 (36%) were called active. Another 18% or so got no clear call; they are omitted. This is one part of the list. A number with no mark means an inactive call. No stated cut-off is given here; in the data, active means normalized growth mostly below about 0.91 (no sharp cut-off); inconclusive means no clear call, values can overlap the other calls; inactive means mostly above about 0.92.

Test: chemical genetic growth profiling, strain panel (AID 1159580);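 further: tested at 20 µM; growth read once vehicle control cultures reached saturation at 30 °C; 1 = growth at the plate median or of vehicle wells; lower values mean less growth of the strain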
Settings: S. cerevisiae deletion strains, growth OD
[1] = locus YAL040C, strain CLN3, hits give low values
[2] = locus YCL061C, strain MRC1 (second series), hits give low values
[3] = locus YDR363W, strain ESC2, hits give low values
[4] = locus YER002W, strain NOP16, hits give low values
[5] = locus YNL175C, strain NOP13, hits give low values
[6] = locus YNL197C, strain WHI3, hits give low values
[7] = locus YNL224C, strain SQS1, hits give low values
[8] = locus YOR083W, strain WHI5 (second series), hits give low values

## CC(C)C[C@H](N)CSSC[C@@H](N)CC(C)C
[1]
  normalized growth: 0.965
[2]
  normalized growth: 1.01
[3]
  normalized growth: 1
[4]
  normalized growth: 1.02
Locus YJR075W, strain HOC1, hits give low values
  normalized growth: 1
Locus YMR307W, strain GAS1, hits give low values
  normalized growth: 1.01
Locus YNL128W, strain TEP1, hits give low values
  normalized growth: 1.01
[5]
  normalized growth: 1.01
[6]
  normalized growth: 1.01
[7]
  normalized growth: 1
[8]
  normalized growth: 1.03
Locus YPL241C, strain CIN2, hits give low values
  normalized growth: 1.01

## c1ccc(-c2nnc(-c3ccccn3)nc2-c2ccccc2)cc1
Locus YAR019C, strain CDC15, hits give low values
  normalized growth: 0.857 (active)
Locus YBL105C, strain PKC1, hits give low values
  normalized growth: 0.945
Locus YBR135W, strain CKS1, hits give low values
  normalized growth: 0.937
Locus YBR136W, strain MEC1, hits give low values
  normalized growth: 0.904
Locus YBR160W, strain CDC28, hits give low values
  normalized growth: 0.944
Locus YDL017W, strain CDC7, hits give low values
  normalized growth: 0.946
Locus YDL028C, strain MPS1, hits give low values
  normalized growth: 0.896
Locus YDL101C, strain DUN1, hits give low values
  normalized growth: 0.957
Locus YDL108W, strain KIN28, hits give low values
  normalized growth: 0.917
Locus YDL132W, strain cdc53, hits give low values
  normalized growth: 0.856 (active)
Locus YDL214C, strain PRR2, hits give low values
  normalized growth: 0.814
Locus YDR052C, strain DBF4, hits give low values
  normalized growth: 0.908 (active)
Locus YDR054C, strain cdc34, hits give low values
  normalized growth: 0.845 (active)
Locus YDR226W, strain ADK1, hits give low values
  normalized growth: 0.924
Locus YDR477W, strain SNF1, hits give low values
  normalized growth: 0.748
Locus YER123W, strain YCK3, hits give low values
  normalized growth: 0.704
Locus YER133W, strain GLC7, hits give low values
  normalized growth: 0.783
Locus YFL009W, strain cdc4, hits give low values
  normalized growth: 0.812 (active)
Locus YFL029C, strain CAK1, hits give low values
  normalized growth: 0.806 (active)
Locus YFR003C, strain YPI1, hits give low values
  normalized growth: 0.943
Locus YFR019W, strain FAB1, hits give low values
  normalized growth: 0.796
Locus YFR028C, strain CDC14, hits give low values
  normalized growth: 0.871 (active)
Locus YGR040W, strain KSS1, hits give low values
  normalized growth: 0.748
Locus YGR052W, strain FMP48, hits give low values
  normalized growth: 0.641
Locus YGR092W, strain DBF2, hits give low values
  normalized growth: 0.473 (active)
Locus YHR030C, strain SLT2, hits give low values
  normalized growth: 0.531 (active)
Locus YHR079C, strain IRE1, hits give low values
  normalized growth: 0.487 (active)
Locus YHR082C, strain KSP1, hits give low values
  normalized growth: 0.655
Locus YHR205W, strain SCH9, hits give low values
  normalized growth: 0.689
Locus YIL147C, strain SLN1, hits give low values
  normalized growth: 0.893
Locus YJL095W, strain BCK1, hits give low values
  normalized growth: 0.47 (active)
Locus YJL128C, strain PBS2, hits give low values
  normalized growth: 0.871
Locus YJL157C, strain FAR1, hits give low values
  normalized growth: 0.74
Locus YJR016C, strain ILV3, hits give low values
  normalized growth: 0.83 (active)
Locus YJR066W, strain TOR1 (second series), hits give low values
  normalized growth: 0.663
Locus YJR066W, strain TOR1, hits give low values
  normalized growth: 0.565
Locus YKL048C, strain ELM1, hits give low values
  normalized growth: 0.683 (active)
Locus YKL067W, strain YNK1, hits give low values
  normalized growth: 0.792
Locus YKL101W, strain HSL1, hits give low values
  normalized growth: 0.716 (active)
Locus YKL193C, strain SDS22, hits give low values
  normalized growth: 0.867 (active)
Locus YKL203C, strain TOR2, hits give low values
  normalized growth: 0.652 (active)
Locus YLR113W, strain HOG1, hits give low values
  normalized growth: 0.581 (active)
Locus YLR133W, strain CKI1, hits give low values
  normalized growth: 0.676 (active)
Locus YLR403W, strain SFP1, hits give low values
  normalized growth: 0.631 (active)
Locus YML070W, strain DAK1, hits give low values
  normalized growth: 0.78
Locus YMR001C, strain CDC5, hits give low values
  normalized growth: 0.903
Locus YMR205C, strain PFK2 (second series), hits give low values
  normalized growth: 0.734 (active)
Locus YMR277W, strain FCP1, hits give low values
  normalized growth: 0.871 (active)
Locus YNL006W, strain LST8, hits give low values
  normalized growth: 0.932
Locus YNL020C, strain ARK1, hits give low values
  normalized growth: 0.746
Locus YNL161W, strain CBK1, hits give low values
  normalized growth: 0.938
Locus YNL183C, strain NPR1, hits give low values
  normalized growth: 0.655
Locus YNL207W, strain RIO2, hits give low values
  normalized growth: 0.813 (active)
Locus YNL222W, strain SSU72, hits give low values
  normalized growth: 0.914
Locus YNL307C, strain MCK1 (second series), hits give low values
  normalized growth: 0.623 (active)
Locus YOL078W, strain AVO1, hits give low values
  normalized growth: 0.859 (active)
Locus YOL136C, strain PFK27, hits give low values
  normalized growth: 0.861
Locus YOR061W, strain CKA2, hits give low values
  normalized growth: 0.662 (active)
Locus YOR119C, strain RIO1, hits give low values
  normalized growth: 0.57 (active)
Locus YOR231W, strain MKK1, hits give low values
  normalized growth: 0.631
Locus YOR329C, strain SCD5, hits give low values
  normalized growth: 0.921
Locus YPL031C, strain PHO85, hits give low values
  normalized growth: 0.774
Locus YPL153C, strain RAD53, hits give low values
  normalized growth: 0.695
Locus YPL204W, strain HRR25, hits give low values
  normalized growth: 0.661 (active)
Locus YPL209C, strain IPL1, hits give low values
  normalized growth: 0.931
Locus YPL256C, strain CLN2, hits give low values
  normalized growth: 0.545 (active)
Locus YPR025C, strain CCL1, hits give low values
  normalized growth: 0.927
Locus YPR106W, strain ISR1, hits give low values
  normalized growth: 0.919
Locus YPR111W, strain DBF20, hits give low values
  normalized growth: 0.885
Strain NNK1, hits give low values
  normalized growth: 0.814 (active)
Strain TSCII, hits give low values
  normalized growth: 0.842 (active)

## c1ccc(-c2ccccn2)nc1
[1]
  normalized growth: 0.974
[2]
  normalized growth: 0.975
[3]
  normalized growth: 1.02
[4]
  normalized growth: 0.966
Locus YGR078C, strain PAC10, hits give low values
  normalized growth: 0.977
Locus YMR263W, strain SAP30, hits give low values
  normalized growth: 1
Locus YNL153C, strain GIM3, hits give low values
  normalized growth: 0.942
[5]
  normalized growth: 0.987
[6]
  normalized growth: 0.95
[7]
  normalized growth: 0.991
Locus YNL322C, strain KRE1, hits give low values
  normalized growth: 1.03
[8]
  normalized growth: 0.972
